Source: PubChem
D1 potentiator: Potentiators of Human D1 Dopamine Receptor: qHTS. D(1A) dopamine receptor (Homo sapiens), P21728. HEK293 TREx D1 cells, calcium flux, dopamine EC20 potentiation. potentiation, % at 10 µM. 0.036% of 360,000 active; in the data active = potentiation above about 30%; also: 0% is about no effect
TRHR ag: qHTS for Small Molecule Agonists and Allosteric Enhancers of Human TRH Receptor: Primary Screen for Agonists | 0.18% of 360,000 active | activation, % at 2 µM | Thyrotropin-releasing hormone receptor (Homo sapiens), P34981 | AID 493084, 2011 | TRHR cells, calcium flux fluo-8, FDSS agonist mode; also: 0% is about no effect
Target sequence (P34981 whole entry, looked up): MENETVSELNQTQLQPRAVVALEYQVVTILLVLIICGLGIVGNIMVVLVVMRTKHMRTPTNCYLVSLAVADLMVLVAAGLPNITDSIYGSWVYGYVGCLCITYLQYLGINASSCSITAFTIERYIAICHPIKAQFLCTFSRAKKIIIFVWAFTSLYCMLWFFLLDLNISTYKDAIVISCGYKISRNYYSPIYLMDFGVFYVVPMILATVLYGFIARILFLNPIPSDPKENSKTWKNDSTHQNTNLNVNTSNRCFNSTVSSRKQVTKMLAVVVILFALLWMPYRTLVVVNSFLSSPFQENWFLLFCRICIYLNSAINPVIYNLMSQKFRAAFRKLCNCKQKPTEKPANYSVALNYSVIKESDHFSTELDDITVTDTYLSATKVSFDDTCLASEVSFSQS
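Read-out: compound-evoked intracellular calcium rise in TRHR cells, fluo-8 dye, kinetic FDSS fluorescence at 1 s/cycle following a 10-cycle baseline. Cells cultured overnight before dye loading (30 min–1.5 h, RT).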
D1 antag: Antagonist of Human D 1 Dopamine Receptor: qHTS. 3.2% of 360,000 active. HEK293 TREx D1 cells, calcium flux, dopamine EC80; active compounds read low. D(1A) dopamine receptor (Homo sapiens), P21728. activity change, negative = inhibition, % at 10 µM. AID 504652, 2011; in the data active = activity change below about -30%; also: % is scaled to controls: 0 for no effect and ±100 for the full control effect
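Allosteric or orthosteric antagonism assessed as attenuation of the calcium response to EC80 dopamine, added 180 s after compound, in induced HEK293 Trex D1 cells loaded with no-wash calcium dye.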
TRHR enhancer: qHTS for Small Molecule Agonists and Allosteric Enhancers of Human TRH Receptor: Primary Screen for Enhancers | Thyrotropin-releasing hormone receptor (Homo sapiens), P34981 | TRHR cells, fluo-8 calcium fluorescence, EC20 TRH enhancement | enhancement, % at 2 µM | 0.66% of 360,000 active; in the data active = enhancement above about 30%; also: 0% is about no effect
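TRHR-expressing cells loaded with fluo-8 calcium dye were read kinetically (ex 480/em 530) during compound addition, then stimulated with an EC20 of TRH (10 nM final). Enhancement of the Gq-mediated intracellular calcium response was scored.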
D1 ag: Allosteric Agonists of the Human D1 Dopamine Receptor: qHTS; D(1A) dopamine receptor (Homo sapiens), P21728; HEK293 T-REx D1 cells, calcium flux, agonist mode; activation, % at 2 µM; 1% of 360,000 active; AID 504660, 2011; also: 0% is about no effect
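Agonism was scored from calcium flux recorded over 180 s (1 read/s) after pintool compound addition, following a 10-cycle baseline. Cells were inducible force-coupled HEK293 TREx D1, plated overnight at 30 C and loaded with no-wash calcium dye.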
Numbers without * were called inactive; x = no result shown. Most compounds without a hit are left out; they make up all but 4.7% or so of the library. Rule as the data show it, unless noted: active = activation above about 30%; inactive = the rest.

SMILES	D1 potentiator	TRHR ag	D1 antag	TRHR enhancer	D1 ag
COCCNC(=O)Cn1cc(/C=C2\C(=O)NC(=O)N(c3ccccc3F)C2=O)c2ccccc21	-4	1	4	-2	2
O=c1[nH]c(=O)n(C2CCCCC2)c(O)c1/C=C/C=Nc1ccccc1	-9	63*	-1	17	175*
CCN(CC)c1ccc(N=Cc2c(O)n(-c3ccccc3C)c(=O)[nH]c2=O)cc1	-3	14	-8	3	31*
Cc1cc(C)cc(OCC(=O)Nc2ccc(Cl)cc2C(=O)c2ccccc2)c1	-1	-1	-9	-6	1
N#Cc1cc2c(nc1SCC(=O)Nc1ccc(C(F)(F)F)cc1)C1CCN2CC1	-4	-1	17	16	3
CCOC(=O)C(O)(c1ccc(NC(=S)NC(=O)c2ccc(Cl)cc2Cl)c(C)c1)C(F)(F)F (stereo unspecified)	-10	7	-35*	2	54*
COC(=O)C1=C(c2ccc(F)cc2OCc2ccccc2)C[C@@H]2CC[C@H]1N2C(=O)NCCc1ccc(F)cc1	-6	1	-32*	-4	5
COC(=O)C1=C(c2cccc(C#N)c2)C[C@@H]2CC[C@H]1N2C(=O)N1CCCCC1	-2	0	-37*	0	1
CCOc1ccccc1-n1c(O)c(C=Nc2ccc(N(CC)CC)cc2)c(=O)[nH]c1=O	-1	22	10	-2	37*
COc1ccc(CC(C)NCCC(c2ccccc2)c2ccccc2)cc1 (stereo unspecified)	-2	1	-3	8	43*
COCCCNC(=O)Cn1cc(/C=C2\C(=O)NC(=O)N(c3ccccc3F)C2=O)c2ccccc21	-5	0	-19	0	32*
O=C1NC(=O)C(=Cc2ccc(N3CCOCC3)o2)C(=O)N1	-3	7	9	1	8
C=CCN1C(=O)/C(=C/c2ccc(N3CCOCC3)o2)C(=O)NC1=S	-2	-1	-1	-4	119*
CCCCc1ccc2[nH]cc(CCN)c2c1	2	9	5	16	90*
Cc1sc2ccccc2c1CC1=NCCN1	-9	1	-47*	2	5
O=C(N/N=C/c1c(O)n(CCc2ccc(F)cc2)c(=O)[nH]c1=O)c1ccncc1	4	0	24	4	1
CCOc1cc2c(cc1OCC)-n1cccc1C(c1ccc(OC)c(O)c1)NC2 (stereo unspecified)	-2	-1	-23	3	96*
COC(=O)C(O)(c1ccc(NC(=S)NC(=O)c2ccc(Cl)cc2Cl)c(C)c1)C(F)(F)F (stereo unspecified)	-12	3	-52*	0	46*
CC(C)[C@H]1C(=O)N2CCC[C@H]2[C@]2(O)O[C@](NC(=O)[C@@H]3C=C4c5cccc6[nH]cc(c56)C[C@H]4N(C)C3)(C(C)C)C(=O)N12	-5	6	-34*	2	4
Cc1cc(OCC(=O)N2CCN(CCc3ccccn3)CC2)cc(C)c1Cl	-1	0	8	9	0
Cc1cccc(N2CCN(CCc3ccccc3)CC2)c1C	-11	-2	-51*	2	39*
C=CCn1c(O)c(/C=C/C=Nc2ccccc2)c(=O)[nH]c1=O	-3	10	-3	1	16
O=C(Nc1ccc(F)c(Cl)c1)N(Cc1ccc2c(c1)OCO2)C1CCN(Cc2ccccc2)CC1	2	2	-19	7	17
COC(=O)C1=C(c2cccc(OCc3ccccc3)c2)C[C@@H]2CC[C@H]1N2C(=O)NCc1cccc(OC)c1	29	1	x	5	9
C[C@H]1OC[C@@H](C[N+](C)(C)C)O1	-3	41*	19	-2	47*
SMILES	D1 potentiator	TRHR ag	D1 antag	TRHR enhancer	D1 ag
CCCCc1nc2ccccc2c(=O)n1-c1cccc(OC)c1	-2	-1	5	4	6
N#Cc1cc([N+](=O)[O-])ccc1NC(=O)c1cccn(Cc2cccc(F)c2)c1=O	1	1	x	1	3
COc1cccc(-c2nn3c(=O)cc(CN4CCN(C(=O)COc5ccccc5C)CC4)nc3s2)c1	3	-1	3	-1	1
OC(CN1CCC(c2c[nH]c3ccccc23)CC1)C(F)(F)F (stereo unspecified)	-9	1	-41*	3	4
Cc1ccc(/C=C2\C(=O)NC(=S)N(c3ccc(F)cc3)C2=O)o1	5	2	-15	13	9
CCCC12CN3CC(C)(CN(C1)C3c1c(C)[nH]c(=O)[nH]c1=O)C2=O (stereo unspecified)	0	1	-7	-1	-1
Cc1ccc(S(=O)(=O)N(c2cc(Cl)c(O)c(Cl)c2)P(=O)(OC(C)C)OC(C)C)cc1	-13	0	-33*	2	0
Cc1ccc(S(=O)(=O)Nc2cc(C(=O)N3CCC4(CC3)OCCO4)ccc2N2CCCCC2)cc1	-7	0	1	-6	3
c1cnc2c(c1)ncn2C1CCNCC1	-1	1	12	-5	0
COc1ccc(-n2c(O)c(/C=C/C=Nc3ccccc3)c(=O)[nH]c2=O)cc1	-3	30	5	-1	91*
COC(=O)C1=C(c2ccc3ccccc3c2)C[C@@H]2CC[C@H]1N2C(=O)NCc1ccc(C(F)(F)F)cc1	1	1	20	13	4
O=C1NC(=O)N(c2ccccc2)C(=O)/C1=C/c1ccc(Sc2ccccc2)o1	1	2	8	-2	0
O=C(Nc1ccc(Cl)cc1C(=O)c1ccccc1)c1ccco1	-5	0	-33*	-6	5
COC(=O)C1=C(c2ccccc2OCc2ccccc2)C[C@@H]2CC[C@H]1N2C(=O)NCCOc1ccccc1	-6	2	-31*	-6	9
CCOC(=O)C(NC(=O)C(Cc1ccc(N(CCCl)CCCl)cc1)NC(C)=O)C(C)C (stereo unspecified)	0	-2	-3	6	2
COc1ccc(-n2c(O)c(/C(C)=N/Nc3ccccc3)c(=O)[nH]c2=O)cc1	1	0	-1	-20	1
Cc1ccc(-n2c(=O)[nH]c3ccc(Br)cc3c2=O)cc1	-1	0	-9	-4	0
CCN(CC)S(=O)(=O)c1ccc(NN=C(C#N)C#N)cc1	-4	1	-8	-3	37*
CCn1c(CN2CCN(C)CC2)nc2ccccc21	-2	0	8	-2	1
O=C(COC(=O)Cc1ccccc1)NC12CC3CC(CC(C3)C1)C2	0	0	10	-2	-1
CCCCc1nc2ccccc2c(=O)n1-c1ccccc1O	2	0	1	1	2
CNC(C)Cc1ccccc1Sc1ccc(O)cc1 (stereo unspecified)	-17	1	-59*	1	20
